MITF inh: MITF inhibitors, primary screen, biochemical, AlphaScreen, human | Microphthalmia-associated transcription factor (Homo sapiens), O75030 | AlphaScreen MITF homodimerization, bead proximity signal | inhibition, % at 2.6 µM | hit rate 0.91% among 650,000 | AID 1259374, 2018; in the data active = inhibition above about 50%
FBW7 activator: FBW7 E3 ligase activators, primary screen, biochemical, AlphaScreen, human | F-box/WD repeat-containing protein 7 (Homo sapiens), Q969H0 | AlphaScreen FBW7–phospho-cyclin E peptide binding, activator screen | normalized activity (activation), % at 26.1 µM | hit rate 0.13% among 650,000 | AID 1259310, 2017; in the data active = normalized activity above about 1.9%;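 note: purified mutant Fbw7 with reduced substrate affinity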
TEAD-YAP inh: TEAD-YAP interaction inhibition, primary screen, TEAD-YAP interaction inhibitor project, luminescence, HEK-TIYL cells; TEAD-Gal4/YAP UAS-luciferase luminescence; inhibition, % at 9.12 µM; hit rate 1.4% among 640,000; AID 1259422, 2018; in the data active = inhibition above about 32%
GPR151 activ: activators of human GPR151, primary screen, cell-based, PathHunter beta-arrestin, luminescence; G-protein coupled receptor 151 (Homo sapiens), Q8TDV0; PathHunter beta-arrestin GPR151 cells; activation, % at 11.2 µM; hit rate 1% among 650,000; AID 1508602, 2020; in the data active = activation above about 4.9%
Large screens that a line does not name were inactive. An excerpt weighted towards active compounds, which were near 3.5% of everything screened.

Cc1ccc(-c2nc(CCNC(=O)COc3ccccc3)cs2)cc1	none
CCOc1ccc(CN2CCC(N3CCN(Cc4ccccc4)CC3)CC2)cc1	none
COc1cc(C(=O)Nc2ncc(Cc3ccccc3)s2)cc(OC)c1OC	TEAD-YAP inh 53
O=[N+]([O-])c1cccc(S(=O)(=O)N2CCc3ccccc32)c1	TEAD-YAP inh 32
N#C/C(=C(/O)COc1ccccc1)c1nnc2n1CCCCC2	none
CC(=O)Nc1ccc(Nc2nc(C)c([N+](=O)[O-])c(Nc3ccccc3)n2)cc1	none
Cn1cc(C(=O)NC2CCCC2)c(=O)c2cc(S(=O)(=O)N3CCCCCC3)ccc21	none
COc1ccc(C(=O)Nc2ccc3nn(-c4cccc([N+](=O)[O-])c4)nc3c2)cc1OC	none
CCOc1ccc(NC(=O)c2ccc(F)c(S(=O)(=O)N(CC)Cc3ccccc3)c2)cc1	TEAD-YAP inh 61.7
CC1(CCC(=O)O)NC(=S)N(c2ccccc2)N1 (stereo not drawn)	none
Cn1ncc2cc(Nc3nccc(-c4cncc(N5CCOCC5)c4)n3)ccc21	TEAD-YAP inh 69
COC(=O)C[C@](O)(CCCC(C)(C)O)C(=O)O[C@@H]1C(OC)=C[C@]23CCCN2CCc2cc4c(cc2[C@H]13)OCO4	TEAD-YAP inh 99
CCOc1ccccc1-c1cc(C(=O)N/N=C/c2cccc(OCC)c2O)[nH]n1	TEAD-YAP inh 69
CCOc1cc(S(=O)(=O)n2ccnc2)ccc1Br	none
COc1cccc(-c2csc(N3CCN(CC(=O)Nc4ccc(F)cc4)CC3)n2)c1	none
COc1cc2nc(N(C)C)nc(N)c2cc1OC	TEAD-YAP inh 60.5
CC(=O)c1cccc(NC(=O)Nc2cccnc2)c1	TEAD-YAP inh 33
Cc1nc2c(C(=O)NC3CC3)cnn2c(C)c1Cc1cccc(Cl)c1	none
O=C(CCCn1c(SCc2ccccc2F)nc2ccccc2c1=O)NCc1ccccc1	none
CCN1C=C(C(=O)OC)C(c2cccc(OCc3ccccc3)c2)C(C(=O)OC)=C1	FBW7 activator 2.0
Cc1ccn2cc(-c3ccc(O)c(O)c3)nc2c1	TEAD-YAP inh 64.1
CCCSc1nnc2c(n1)OC(c1cn(C(C)=O)nc1-c1ccccc1)N(C(C)=O)c1ccccc1-2 (stereo not drawn)	none
Cc1cc(C(=O)Nc2c(C)nn(Cc3c(Cl)cccc3Cl)c2C)no1	TEAD-YAP inh 32.5
O=C(CCCCC(=O)Nc1ccc(F)cc1F)Nc1ccc(F)cc1F	none
CCOC(=O)c1c(NC(=O)C(OC(C)=O)C(OC(C)=O)C(COC(C)=O)OC(C)=O)sc2c1CCC2 (stereo not drawn)	none
CCOc1ccc(Nc2nc(-c3ccccc3)c(C(=O)Nc3cccc(OC)c3)s2)cc1	none
COC(=O)c1ccc(N2CCOCC2)c(NS(=O)(=O)c2ccc(OC)cc2)c1	TEAD-YAP inh 58
CCN(CC)CCCNC(=O)Cn1c(=O)oc2cc(S(=O)(=O)N3CCCC3)ccc21	none
N/C(=N\OC(=O)c1ccc(I)cc1)c1ccccn1	TEAD-YAP inh 81
COc1ccc(CC(=O)Nc2ccc(C)c(C)c2)cc1OC	none
CN(CCc1ccccn1)c1nc2nonc2nc1NCc1ccccc1	none
COCCn1c(C)cc(C(=O)CSc2nnc(C)s2)c1C	TEAD-YAP inh 70.1
Cn1c(SCC(=O)O)nnc1-c1ccccc1F	none
COc1ccc(-c2nc3cc(NC(=O)c4oc(=O)c5ccccc5c4-c4ccccc4)ccc3o2)cc1Cl	none
CCN(CC)c1ccc2cc(/C(N)=N/NC(C)=O)c(=O)oc2c1	TEAD-YAP inh 41.3
Cc1c(=O)n(OCc2cccc(F)c2)c2ccccc2[n+]1[O-]	none
Cc1nnc(SCC(=O)NC(C)c2ccc(F)cc2)s1 (stereo not drawn)	none
Clc1ccc2nc(-c3ccc(Br)cc3)cn2c1	none
CCOC(=O)c1sc(N)c(C#N)c1CSc1nnc(-c2ccco2)o1	none
CCOc1ccc(NC(=O)c2ccc(F)c(S(=O)(=O)N3CCN(C4CCCCC4)CC3)c2)cc1	TEAD-YAP inh 34
CC(N)(Cc1ccc(O)c(O)c1)C(=O)O (stereo not drawn)	MITF inh 56.2
COc1cc(Nc2nc(Nc3ccc(C(F)(F)F)cc3)nc3c2ncn3-c2ccsc2)cc(OC)c1OC	none
Cc1ncc(CO)c2cc(-c3nnc(Nc4ccc(-c5ccccc5)cc4)s3)c(=O)oc12	none
O=C(CN1CCN(S(=O)(=O)c2ccc(F)c(Cl)c2)CC1)c1ccco1	none
O=S(=O)(c1cccc(S(=O)(=O)N2CCc3ccccc32)c1)N1CCCC1	TEAD-YAP inh 43.0
O=C(NCCc1nnc2n1CCN(Cc1ccc(CO)o1)CC2)C1CCCCC1	none
Cc1ccccc1NC(=O)c1cc(Cl)ccc1O	TEAD-YAP inh 42
CCOC(=O)C1=C(N)Oc2cc(C)oc(=O)c2C1c1c(Cl)cccc1Cl (stereo not drawn)	none

Compound activity from PubChem.
